Test results as given in PubChem BioAssay AID1159580 (chemical genetic matrix, 2015).
“And” between values parts separate entries of the source, which are not always exact repeats. Equal values may be shown once. Screen size: about 5,500 compounds; about 2,000 (36%) were called active. Not shown: some 18% with an inconclusive outcome. No stated cut-off is given here; in the data, active means normalized growth mostly below about 0.91 (no sharp cut-off); inconclusive means no clear call, values can overlap the other calls; inactive means mostly above about 0.92. Some of the results follow. A structure can be active in one record and inactive in another.

Test: chemical genetic growth profiling, strain panel (AID 1159580);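 further: tested at 20 µM; growth read once vehicle control cultures reached saturation at 30 °C; 1 = growth at the plate median or of vehicle wells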
Settings: S. cerevisiae deletion strains, growth OD
[1] = locus YAL013W, strain DEP1, stronger effect = lower value
[2] = locus YAL040C, strain CLN3, stronger effect = lower value
[3] = locus YCL061C, strain MRC1 (second series), stronger effect = lower value
[4] = locus YDR363W, strain ESC2, stronger effect = lower value
[5] = locus YER002W, strain NOP16, stronger effect = lower value
[6] = locus YGR078C, strain PAC10, stronger effect = lower value
[7] = locus YMR307W, strain GAS1, stronger effect = lower value
[8] = locus YNL153C, strain GIM3, stronger effect = lower value
[9] = locus YNL175C, strain NOP13, stronger effect = lower value
[10] = locus YNL197C, strain WHI3, stronger effect = lower value
[11] = locus YNL224C, strain SQS1, stronger effect = lower value
[12] = locus YOR083W, strain WHI5 (second series), stronger effect = lower value
[13] = locus YPL055C, strain LGE1, stronger effect = lower value
[14] = locus YGR229C, strain SMI1, stronger effect = lower value
[15] = locus YJR075W, strain HOC1, stronger effect = lower value
[16] = locus YMR263W, strain SAP30, stronger effect = lower value
[17] = locus YNL322C, strain KRE1, stronger effect = lower value

In the case of `COC(=O)C(C)(N)Cc1ccc(O)cc1` (configuration not stated), the normalized growth [1] is reported as 0.991 (inactive), the normalized growth [2] is reported as 0.987 (inactive) and the normalized growth [3] is reported as 1.01 (inactive). The normalized growth [4] was 0.966 (inactive), the normalized growth [5] was 1.01 (inactive) and the normalized growth [6] was 0.976 (inactive). The normalized growth [7] was 0.974 (inactive), the normalized growth [8] was 1.03 (inactive) and the normalized growth [9] was 0.996 (inactive). For the same compound, the normalized growth [10] was 0.99 (inactive), the normalized growth [11] was 0.997 (inactive) and the normalized growth [12] was 1.01 (inactive). The normalized growth [13] was 0.988 (inactive) and the normalized growth (locus YPL241C, strain CIN2, stronger effect = lower value) was 1.01 (inactive).
For `CC(N)(Cc1ccc(O)c(O)c1)C(=O)O` (configuration not stated), the normalized growth [1] was 0.956 (inactive), the normalized growth [2] was 0.961 (inactive) and 1 (inactive) and the normalized growth [3] was 0.914 (active) and 0.963 (inactive). The normalized growth [4] was 1.02 (inactive) and 1.01 (inactive), the normalized growth [5] was 1.01 (inactive) and the normalized growth [6] was 1.01 (inactive) and 0.992 (inactive). The normalized growth [14] was 0.862 (inactive), the normalized growth [15] was 0.984 (inactive) and 0.975 (inactive) and the normalized growth [16] was 1.01 (inactive). The normalized growth [8] was 0.971 (inactive), the normalized growth [9] was 1.01 (inactive) and 1 (inactive) and the normalized growth [10] was 1.01 (inactive). For the same compound, the normalized growth [11] was 1.01 (inactive), the normalized growth [17] was 1.02 (inactive) and 1.01 (inactive) and the normalized growth [12] was 1.01 (inactive) and 0.993 (inactive). The normalized growth [13] was 0.943 (inactive).
For `CCOC(=O)C(C)(N)Cc1ccc(O)c(O)c1` (configuration not stated), the normalized growth (locus YAL021C, strain ccr4, stronger effect = lower value) was 0.967 (inactive), the normalized growth (locus YAL026C, strain drs2, stronger effect = lower value) was 0.958 (inactive) and the normalized growth (locus YAL030W, strain snc1, stronger effect = lower value) was 0.965 (inactive). The normalized growth (locus YBL061C, strain skt5, stronger effect = lower value) was 0.965 (inactive), the normalized growth (locus YBR009C, strain hhf1, stronger effect = lower value) was 0.984 (inactive) and the normalized growth (locus YBR023C, strain chs3, stronger effect = lower value) was 0.981 (inactive). The normalized growth (locus YBR171W, strain sec66, stronger effect = lower value) was 0.967 (inactive), the normalized growth (locus YBR231C, strain swc5, stronger effect = lower value) was 0.992 (inactive) and the normalized growth (locus YBR279W, strain paf1, stronger effect = lower value) was 0.993 (inactive). The normalized growth (locus YCL011C, strain gbp2, stronger effect = lower value) was 0.983 (inactive), the normalized growth (locus YCL016C, strain dcc1, stronger effect = lower value) was 0.971 (inactive) and the normalized growth (locus YCL061C, strain MRC1, stronger effect = lower value) was 0.965 (inactive). For the same compound, the normalized growth (locus YCL069W, strain vba3, stronger effect = lower value) was 0.989 (inactive), the normalized growth (locus YCR088W, strain abp1, stronger effect = lower value) was 0.995 (inactive) and the normalized growth (locus YDL005C, strain med2, stronger effect = lower value) was 0.986 (inactive). For the same compound, the normalized growth (locus YDL040C, strain nat1, stronger effect = lower value) was 0.993 (inactive), the normalized growth (locus YDR001C, strain nth1, stronger effect = lower value) was 0.982 (inactive) and the normalized growth (locus YDR069C, strain doa4, stronger effect = lower value) was 0.944 (inactive). For the same compound, the normalized growth (locus YDR137W, strain rgp1, stronger effect = lower value) was 0.956 (inactive), the normalized growth (locus YDR159W, strain sac3, stronger effect = lower value) was 0.953 (inactive) and the normalized growth (locus YDR195W, strain ref2) was 0.985 (inactive). For the same compound, the normalized growth (locus YDR297W, strain sur2, stronger effect = lower value) was 0.974 (inactive), the normalized growth (locus YDR334W, strain swr1, stronger effect = lower value) was 0.921 (inactive) and the normalized growth (locus YDR335W, strain msn5, stronger effect = lower value) was 0.971 (inactive). For the same compound, the normalized growth (locus YDR392W, strain spt3, stronger effect = lower value) was 0.964 (inactive), the normalized growth (locus YEL003W, strain gim4, stronger effect = lower value) was 0.98 (inactive) and the normalized growth (locus YEL037C, strain rad23, stronger effect = lower value) was 0.983 (inactive). For the same compound, the normalized growth (locus YEL061C, strain CIN8 (second series), stronger effect = lower value) was 0.988 (inactive), the normalized growth (locus YER015W, strain faa2, stronger effect = lower value) was 0.952 (inactive) and the normalized growth (locus YER016W, strain bim1, stronger effect = lower value) was 0.992 (inactive). For the same compound, the normalized growth (locus YER111C, strain swi4, stronger effect = lower value) was 0.968 (inactive), the normalized growth (locus YER155C, strain BEM2 (second series), stronger effect = lower value) was 0.977 (inactive) and the normalized growth (locus YFR010W, strain ubp6, stronger effect = lower value) was 0.976 (inactive). The normalized growth (locus YGL167C, strain pmr1, stronger effect = lower value) was 0.946 (inactive), the normalized growth (locus YGL173C, strain kem1, stronger effect = lower value) was 0.945 (inactive) and the normalized growth (locus YGL227W, strain vid30, stronger effect = lower value) was 0.983 (inactive). For the same compound, the normalized growth (locus YGL240W, strain doc1, stronger effect = lower value) was 0.958 (inactive), the normalized growth (locus YGL253W, strain hxk2, stronger effect = lower value) was 0.978 (inactive) and the normalized growth (locus YHR013C, strain ard1, stronger effect = lower value) was 0.951 (inactive). For the same compound, the normalized growth (locus YHR027C, strain rpn1, stronger effect = lower value) was 0.947 (inactive), the normalized growth (locus YHR030C, strain SLT2, stronger effect = lower value) was 1.08 (inactive) and the normalized growth (locus YHR079C, strain IRE1, stronger effect = lower value) was 1.08 (inactive). The normalized growth (locus YHR142W, strain chs7, stronger effect = lower value) was 0.989 (inactive), the normalized growth (locus YJL092W, strain hpr5, stronger effect = lower value) was 0.978 (inactive) and the normalized growth (locus YJL095W, strain BCK1 (second series), stronger effect = lower value) was 0.973 (inactive). For the same compound, the normalized growth (locus YJL095W, strain BCK1, stronger effect = lower value) was 1.02 (inactive), the normalized growth (locus YJL115W, strain asf1, stronger effect = lower value) was 0.95 (inactive) and the normalized growth (locus YJL129C, strain trk1, stronger effect = lower value) was 0.994 (inactive). For the same compound, the normalized growth (locus YJL154C, strain vps35, stronger effect = lower value) was 0.986 (inactive), the normalized growth (locus YJL164C, strain tpk1, stronger effect = lower value) was 0.963 (inactive) and the normalized growth (locus YJL166W, strain qcr8, stronger effect = lower value) was 0.985 (inactive). The normalized growth (locus YJL187C, strain SWE1, stronger effect = lower value) was 0.977 (inactive), the normalized growth (locus YJR066W, strain TOR1, stronger effect = lower value) was 1 (inactive) and the normalized growth (locus YKL160W, strain elf1, stronger effect = lower value) was 0.987 (inactive). For the same compound, the normalized growth (locus YKR026C, strain gcn3, stronger effect = lower value) was 0.971 (inactive), the normalized growth (locus YKR091W, strain srl3, stronger effect = lower value) was 0.998 (inactive) and the normalized growth (locus YLL001W, strain dnm1, stronger effect = lower value) was 0.974 (inactive). For the same compound, the normalized growth (locus YLL026W, stronger effect = lower value) was 0.971 (inactive), the normalized growth (locus YLL041C, strain sdh2, stronger effect = lower value) was 0.962 (inactive) and the normalized growth (locus YLR027C, strain aat2, stronger effect = lower value) was 0.962 (inactive). The normalized growth (locus YLR113W, strain HOG1, stronger effect = lower value) was 1 (inactive), the normalized growth (locus YLR221C, strain rsa3, stronger effect = lower value) was 0.976 (inactive) and the normalized growth (locus YLR258W, strain gsy2, stronger effect = lower value) was 0.986 (inactive). The normalized growth (locus YLR262C, strain YPT6 (second series), stronger effect = lower value) was 0.881 (inactive), the normalized growth (locus YLR320W, strain mms22, stronger effect = lower value) was 0.988 (inactive) and the normalized growth (locus YLR342W, strain FKS1, stronger effect = lower value) was 0.977 (inactive). For the same compound, the normalized growth (locus YLR357W, strain rsc2, stronger effect = lower value) was 0.969 (inactive), the normalized growth (locus YLR370C, strain arc18, stronger effect = lower value) was 0.981 (inactive) and the normalized growth (locus YLR384C, strain iki3, stronger effect = lower value) was 0.958 (inactive). For the same compound, the normalized growth (locus YML120C, strain ndi1, stronger effect = lower value) was 0.974 (inactive), the normalized growth (locus YMR058W, strain fet3, stronger effect = lower value) was 0.946 (inactive) and the normalized growth (locus YMR125W, strain sto1, stronger effect = lower value) was 0.998 (inactive). The normalized growth (locus YMR129W, stronger effect = lower value) was 0.997 (inactive), the normalized growth (locus YMR205C, strain PFK2, stronger effect = lower value) was 0.971 (inactive) and the normalized growth (locus YMR231W, strain pep5, stronger effect = lower value) was 0.972 (inactive). The normalized growth (locus YNL071W, strain lat1, stronger effect = lower value) was 1 (inactive), the normalized growth (locus YNL183C, strain NPR1, stronger effect = lower value) was 0.987 (inactive) and the normalized growth (locus YNL209W, strain ssb2, stronger effect = lower value) was 0.961 (inactive). The normalized growth (locus YNL248C, strain rpa49, stronger effect = lower value) was 0.984 (inactive), the normalized growth (locus YNL322C, strain KRE1 (second series), stronger effect = lower value) was 0.979 (inactive) and the normalized growth (locus YNR049C, strain mso1, stronger effect = lower value) was 0.972 (inactive). For the same compound, the normalized growth (locus YOR001W, strain rrp6, stronger effect = lower value) was 0.977 (inactive), the normalized growth (locus YOR070C, strain gyp1, stronger effect = lower value) was 0.978 (inactive) and the normalized growth (locus YOR080W, strain dia2, stronger effect = lower value) was 0.982 (inactive). For the same compound, the normalized growth (locus YOR083W, strain WHI5, stronger effect = lower value) was 0.983 (inactive), the normalized growth (locus YOR106W, strain vam3, stronger effect = lower value) was 0.859 (active) and the normalized growth (locus YOR231W, strain MKK1, stronger effect = lower value) was 1.06 (inactive). For the same compound, the normalized growth (locus YOR265W, strain rbl2, stronger effect = lower value) was 0.969 (inactive), the normalized growth (locus YOR270C, strain vph1, stronger effect = lower value) was 0.951 (inactive) and the normalized growth (locus YOR290C, strain snf2, stronger effect = lower value) was 0.946 (inactive). For the same compound, the normalized growth (locus YPL051W, strain arl3, stronger effect = lower value) was 0.964 (inactive), the normalized growth (locus YPL078C, strain atp4, stronger effect = lower value) was 0.984 (inactive) and the normalized growth (locus YPL106C, strain sse1, stronger effect = lower value) was 0.886 (inactive). The normalized growth (locus YPL240C, strain hsp82, stronger effect = lower value) was 0.975 (inactive) and the normalized growth (locus YPL256C, strain CLN2, stronger effect = lower value) was 1.06 (inactive).
For `CC(N)(Cc1ccc(O)cc1)C(=O)O` (configuration not stated), the normalized growth [1] was 1.03 (inactive), the normalized growth [2] was 0.969 (inactive) and 1.01 (inactive) and the normalized growth [3] was 0.991 (inactive) and 1.01 (inactive). The normalized growth (locus YDR150W, strain NUM1, stronger effect = lower value) was 1 (inactive), the normalized growth [4] was 1 (inactive) and 1.03 (inactive) and the normalized growth [5] was 0.984 (inactive) and 1 (inactive). The normalized growth [6] was 1.02 (inactive), the normalized growth [14] was 1.03 (inactive) and the normalized growth [15] was 1.02 (inactive). For the same compound, the normalized growth [16] was 1.01 (inactive), the normalized growth (locus YNL128W, strain TEP1, stronger effect = lower value) was 0.984 (inactive) and the normalized growth [8] was 0.998 (inactive) and 1.02 (inactive). The normalized growth [9] was 0.97 (inactive) and 1.01 (inactive), the normalized growth [10] was 0.975 (inactive) and 0.984 (inactive) and the normalized growth [11] was 1.01 (inactive) and 1 (inactive). For the same compound, the normalized growth [17] was 1.03 (inactive), the normalized growth [12] was 0.974 (inactive) and 1 (inactive) and the normalized growth [13] was 1.01 (inactive) and 1.02 (inactive).
For `C[C@@](Cc1ccc(O)c(O)c1)(NN)C(=O)O`, the normalized growth [2] was 1.01 (inactive), the normalized growth [3] was 1 (inactive) and the normalized growth [4] was 1.02 (inactive). The normalized growth [5] was 1.06 (inactive), the normalized growth [7] was 0.997 (inactive) and the normalized growth [9] was 1.04 (inactive). For the same compound, the normalized growth [10] was 0.993 (inactive), the normalized growth [11] was 1.02 (inactive) and the normalized growth [12] was 0.978 (inactive).
